From PubChem BioAssay (NCI)
About 83,000 compounds went through this panel and 20% of them were active in at least one assay; those are over-represented in the sample as a whole.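 Plates (96-well) were seeded with cells, treated with compound at one concentration, and incubated for 48 hours before percent growth was determined.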 Activity calls are given as the source filed them. How the source made its calls: active means growth percent below 10; inactive means the rest.

System: CCRF-CEM leukemia
Assay: NCI-60 one-dose screen, 48 h (100 = growth as untreated, 0 = no growth, -100 = all killed)
Settings: 10 µM

Which growth does the source give for `Cc1ncc(C(=O)Nc2ccc(CN3CCN(C)CC3)c(C(F)(F)F)c2)cc1C#Cc1cnc(NC2CC2)c2ncccc12` here?
The growth was -43% (active).

For `COc1cc(NC(C)CCCN)c2nccc(C)c2c1OC` (stereo unspecified), which growth is on record?
Its growth is 64.8% (inactive).

`CCOC(=O)CCCCCCCCC(=O)OCC` was tested. Which growth did it give?
The growth was 107% (inactive).

For `CCCCCCCCC/C(=N\NC(=O)c1ccncc1)c1ccc(O)c(O)c1O`, which growth is on record?
Its growth is 9.71% (active).

For `C/C=C(/C)C(=O)OC1C=C(CO)C(=O)C(OC(=O)C2(C)OC2C)C1C(C)C` (stereo unspecified), which growth is on record?
Its growth is 1.28% (active).

Which growth does the source give for `Cc1nc(NC(=O)NC2CCCCC2)sc1C(=O)NN` here?
The growth was 112% (inactive).

With `COc1ccc(Cn2cc3c(c2-c2ccc(OC)cc2)CCc2cnoc2-3)cc1` as the compound, how does the growth read?
The growth was 9.28% (active).

How did the growth turn out when `CCOC(=O)CSSCC(=O)OCC` was run?
Its growth is 95.9% (inactive).

Which growth does the source give for `O=C(N/N=C/c1cc(Cl)ccc1O)C(=O)N/N=C/c1cc(Cl)ccc1O` here?
Its growth is 39.7% (inactive).

`Nc1nc2c(c3cnccc13)C(c1cccc(Br)c1)Cc1cnccc1-2` (stereo unspecified) was tested. Which growth did it give?
The growth was 6.84% (active).

With `COc1ccc(Cn2cc3c(c2-c2ccc(O)cc2)CCc2cnoc2-3)cc1` as the compound, how does the growth read?
The growth was 14.1% (inactive).

How did the growth turn out when `COc1cccc(CNC(=O)c2cccc(C3CC(=O)c4c(cc(OC)c(OC)c4OC)O3)c2)c1` (stereo unspecified) was run?
The growth was 13.3% (inactive).

How did the growth turn out when `COc1nc(OC)nc(-c2cc(-c3cc(OC)c(OC)c(OC)c3)no2)n1` was run?
Its growth is 91.3% (inactive).

How did the growth turn out when `O=C(N/N=C/c1ccccc1Cl)c1cccc2ccccc12` was run?
The growth was 88.3% (inactive).

For `CCCCCCCCCC[N+](C)(C)C`, which growth is on record?
Its growth is -18.8% (active).

How did the growth turn out when `Cc1nc2c(nnn2-c2ccccc2)c2nc(-c3ccc(Cl)cc3)oc(=O)c12` was run?
The growth was 103% (inactive).
